Common to all, as to type: functional
Test [1] has as its system Plasmodium falciparum. The experiment in a line: GSK_TCMDC: Inhibition of Plasmodium falciparum 3D7 in whole red blood cells, using parasite LDH activity as an index of growth. Test compounds present at 2uM.
Test [2] concerns Plasmodium falciparum. As to the kind of experiment: GSK_TCMDC: Inhibition of Plasmodium falciparum Dd2 in whole red blood cells, using parasite LDH activity as an index of growth. Test compounds present at 2uM.
The subject of a further test is HepG2. As to the kind of experiment: GSK_TCMDC: Percent inhibition of human HepG2 cell line. Test compounds present at 10uM.

Results on 31 molecules are retold here after ChEMBL document CHEMBL1157539, “Thousands of chemical starting points for antimalarial lead identification” (Nature, 2010).

For orientation: Inhibition means the change of the read-out against control, counted positive when it falls. Take `Cc1cc(C(=O)Nc2ccc3c(ccn3C3CCCN(Cc4ccc(C(F)(F)F)cc4F)CC3)c2)no1` (stereo not drawn): the results for the Inhibition in the test on Plasmodium falciparum [1], in the test on Plasmodium falciparum [2] and in the test on HepG2 were 92%, 95% and 19%, respectively.
Regarding `O=C(/C=C/c1ccc(Cl)cc1)NCCCCCN1CCCC(C(=O)Nc2ccc(Cl)cc2)C1` (stereo not drawn), the Inhibition with Plasmodium falciparum [1] is 94%; in the test with Plasmodium falciparum [2], 6%; in the test on HepG2, 24%.
Consider `COc1cccc(-c2cnc(N)c(-c3nc4ccc(F)cc4[nH]3)c2)c1.Cl`, for which the results for the Inhibition in the test with Plasmodium falciparum [1], in the test on Plasmodium falciparum [2] and in the test with HepG2 were 97%, 43% and 47%, respectively.
Turning to `COc1ccc(CN2CCC(N3CC(c4ccccc4)(c4ccccc4)OCC3=O)C2)c(O)c1.O=C(O)C(F)(F)F` (stereo not drawn), the Inhibition in the test on Plasmodium falciparum [1] is listed as 96%; in the test with Plasmodium falciparum [2], 27%; in the test with HepG2, 10%.
In the case of `COc1ccc(CN(C)Cc2ccc(NC(=O)c3cccc4c(=O)c5cccc(C)c5[nH]c34)cc2)cc1OC`, the Inhibition was determined as 92% with Plasmodium falciparum [1], 22% with Plasmodium falciparum [2] and 7% in the test with HepG2.
Turning to `CCCNCc1ccc(-c2ccc(CN(Cc3ccc4c(c3)OCO4)C(=O)[C@H]3CCCO3)cc2)nc1.O=C(O)C(F)(F)F`, the Inhibition in the test on Plasmodium falciparum [1] was 90%; in the test on Plasmodium falciparum [2], 39%; in the test with HepG2, 18%.
The matching figures for `O=C(/C=C/c1ccc(Cl)c(Cl)c1)NCCCCCN1CCCC(CNC(=O)Nc2ccc(Oc3ccccc3)cc2)C1` (stereo not drawn): 99%, 6% and 26%.
The matching figures for `CCN(CCCN1CCCCC1)c1cc(C)nc(Nc2ccc(C)cc2Cl)n1.O=C(O)C(F)(F)F`: 93%, 25% and 44%.
Regarding `CS(=O)(=O)c1ccc(-c2cnc(N)c(-c3cccc(O)c3)c2)cc1`, the Inhibition worked out at 98% with Plasmodium falciparum [1], 97% with Plasmodium falciparum [2] and 48% in the test with HepG2.
With `Cc1cc(C(=O)NC2CCN(Cc3ccccc3)CC2)ccc1-c1nc2ccc(C(F)(F)F)cc2[nH]1`, the Inhibition with Plasmodium falciparum [1] came out at 95%; in the test on Plasmodium falciparum [2] it was 2%; in the test on HepG2 it was 19%.
Regarding `COc1cc(NC(=O)/C=C/c2ccccc2Cl)cc(OCCN2CCC(O)(c3ccccc3)CC2)c1.O=C(O)C(=O)O`, the Inhibition with Plasmodium falciparum [1] is reported as 100%; in the test with Plasmodium falciparum [2], 46%; with HepG2, 48%.
Consider `COC(=O)c1cccc(CNCc2ccc(-c3ccc(-c4nc5cc(C(F)(F)F)ccc5[nH]4)cc3)cc2)c1.O=C(O)C(F)(F)F`, for which the Inhibition in the test with Plasmodium falciparum [1] came out at 100%; in the test on Plasmodium falciparum [2], 98%; with HepG2, 22%.
For the molecule `CCS(=O)(=O)Nc1ccc2c(c1)/C(=C(/Nc1ccc(CN3CCCCC3)cc1)c1ccccc1)C(=O)N2` [HESPERADIN], the results for the Inhibition with Plasmodium falciparum [1], in the test on Plasmodium falciparum [2] and in the test on HepG2 were 87%, 74% and 53%, respectively.
The corresponding values for `Cc1ccc(N2C(N)=NC(N)=NC2c2ccccc2)cc1.Cl` (stereo not drawn) are 94%, 1% and 11%.
The matching figures for `O=C(Nc1ccc(N2CCN(C(=O)/C=C/c3ccccc3)CC2)c(Cl)c1)c1ccc([N+](=O)[O-])o1`: 97%, 90% and 98%.
As for `Cc1cc(N[C@@H](Cc2ccccc2)C(=O)NCc2cccc(F)c2)nc(NCCc2ccccc2)n1.O=C(O)C(F)(F)F`, the Inhibition in the test with Plasmodium falciparum [1] is 100%; in the test on Plasmodium falciparum [2] it was 73%; in the test with HepG2 it was 7%.
In the case of `Cc1nc(-c2nc(N3CCC(C(N)=O)CC3)ncc2-c2ccsc2)sc1C`, the Inhibition in the test with Plasmodium falciparum [1] was 93%; in the test on Plasmodium falciparum [2], 33%; in the test on HepG2, 0%.
As to `OC(CNCc1ccco1)Cn1c2ccc(Br)cc2c2cc(Br)ccc21` (stereo not drawn), the Inhibition was 92% with Plasmodium falciparum [1], 72% in the test with Plasmodium falciparum [2] and 10% in the test with HepG2.
The matching figures for `CN/C(=N\O)NCCN(C)C.Cl`: 88%, 0% and 0%.
The matching figures for `CS(=O)(=O)O.N#Cc1ccc(CNCCCCCCNCc2ccc(C#N)c3ccccc23)c2ccccc12`: 100%, 96% and 51%.
Take `CN1CCC(c2ccc(NC(=O)c3ccc(-c4cccc(C(F)(F)F)c4)o3)cc2)CC1`: the Inhibition was 86% in the test with Plasmodium falciparum [1], 23% in the test on Plasmodium falciparum [2] and 23% in the test with HepG2.
Regarding `C=CCn1c(SCC(=O)Nc2cc(C)ccc2OC)nc2sc(C)cc2c1=O`, the figures for the Inhibition in the test on Plasmodium falciparum [1], in the test on Plasmodium falciparum [2] and with HepG2 were 100%, 86% and 6%, respectively.
Regarding `Fc1ccc2[nH]c(-c3ccc(-c4cccc(CN5CCN(c6ccncc6)CC5)c4)cc3)nc2c1.O=C(O)C(F)(F)F`, the Inhibition in the test with Plasmodium falciparum [1] stood at 100%; with Plasmodium falciparum [2], 100%; in the test on HepG2, 66%.
As for `N#Cc1ccc(N(CCOc2ccc(Cl)cc2)Cc2ccccc2C(F)(F)F)cc1C(F)(F)F`, the Inhibition in the test on Plasmodium falciparum [1] is on record as 91%; with Plasmodium falciparum [2], 64%; in the test with HepG2, 3%.
The matching figures for `O=C(O)C(F)(F)F.OCC1CCN(Cc2ccc(-c3cccc(-c4nc5cc(F)ccc5[nH]4)c3)cc2)CC1`: 100%, 25% and 14%.
For the molecule `O=C(Nc1ccc(-c2nc3ccccc3[nH]2)cc1)c1cccc(S(=O)(=O)N2CCCC2)c1`, the Inhibition is 100% in the test with Plasmodium falciparum [1], 64% in the test with Plasmodium falciparum [2] and 0% in the test with HepG2.
For the molecule `O=C(Nc1ccc([N+](=O)[O-])cc1O)Nc1ccccc1Oc1ccccc1`, the Inhibition in the test on Plasmodium falciparum [1] amounted to 92%; in the test on Plasmodium falciparum [2], 1%; in the test with HepG2, 45%.
As for `N#Cc1cccc(NC(=O)NC2CCN(CCCCCNC(=O)/C=C/c3ccc(Cl)c(Cl)c3)CC2)c1`, the Inhibition with Plasmodium falciparum [1] is given as 100%; in the test on Plasmodium falciparum [2], 7%; in the test on HepG2, 31%.
Regarding `CC(C)CCN1CCCN(Cc2cccc(C(=O)Nc3ccc(C(C)(C)C)cc3)c2)CC1.O=C(O)C(F)(F)F`, the results for the Inhibition in the test on Plasmodium falciparum [1], in the test with Plasmodium falciparum [2] and with HepG2 were 85%, 1% and 33%, respectively.
Regarding `c1ccc(N2CCN(c3cc(-c4cccnc4)nc(-c4ccncc4)n3)CC2)nc1`, the Inhibition in the test on Plasmodium falciparum [1] was determined as 99%; in the test with Plasmodium falciparum [2], 22%; in the test with HepG2, 22%.
On to `Cl.c1ccc(Oc2ccc(Nc3nncc4ccccc34)cc2)cc1`, for which the Inhibition in the test on Plasmodium falciparum [1] is given as 86%; with Plasmodium falciparum [2], 82%; with HepG2 it was 20%.
